Data on 7 molecules can be found in PubChem BioAssay (NCATS).

Records with an inconclusive call do not appear. Calls of active or inactive are those of the source. Calls come from the whole dose curve; as a rule, active = well fitted inhibition curve with a large enough effect; inconclusive = small, poorly fitted or top-dose-only effect; inactive = flat fitted curve, though single readings scatter. Where a SMILES comes first, the peptide text is derived from it. [ ]: non-standard residue; d: D form. Hyp = O=C(O)[CH]1C[CH](O)CN1; Phe(ol) = N[CH](CO)Cc1ccccc1; Iva = CC[C](C)(N)C(=O)O; Aib = CC(C)(N)C(=O)O

The test system of the assay is HACAT. Kind of assay: qHTS assay to identify novel small-molecules to repurpose for Merkel cell carcinoma treatment (AID 1296009). Note: nearly all actives have a fitted effect of over 60% in size. As to conditions: MCC and control cell lines, CellTiter-Glo viability, 72 h; at 44.8 µM (top of the series) unless noted. In outline:
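After compound transfer in DMSO, plates were kept 72 hr at 37 degree celsius. Luminescent ATP signal from CellTiter-Glo served as viability measure, normalized against DMSO and no-cell controls.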
(In general: qHTS replaces the single test concentration by a dilution series.)
For `CCn1c(-c2nonc2N)nc2c(C#CC(C)(C)O)ncc(OCC3CCCNC3)c21` (configuration not stated), the molecule was called inactive. Consider `Cc1cc2c(c(=O)o1)C=C1CC[C@H]([C@H](C)Cn3cnc(=N)c4[nH]cnc43)C[C@@H]1O2`, for which the molecule was classed as inactive.

Turning to `CCC(C)(NC(=O)C(CCC(N)=O)NC(=O)C1CC(O)CN1C(=O)C(C)(C)NC(=O)C(C)(C)NC(=O)C(CC(C)C)NC(=O)CNC(=O)C(NC(=O)C(C)(C)NC(=O)C(C)(C)NC(=O)C(C)(C)NC(=O)C(Cc1ccccc1)NC(C)=O)C(C)C)C(=O)N1CC(O)CC1C(=O)NC(C)(C)C(=O)NC(CO)Cc1ccccc1` (configuration not stated) (Ac-F[Aib][Aib][Aib]VGL[Aib][Aib][Hyp]Q[Iva][Hyp][Aib][Phe(ol)]; configuration not given here), the outcome is “inactive [at 9.27 µM]”. Then `CCc1ccccc1OC[C@@H](O)CN[C@H]1CCCc2ccccc21`, with “inactive”. The same measure for `c1cc(NCCc2c[nH]c3ccccc23)cc(Nc2ccncc2)c1`: “inactive”; for `CCn1c(-c2nonc2N)nc2c(C#CCO)ncc(OCCCN)c21`: “inactive”; for `C/C(=N\N=C(N)N)c1cc(NC(=O)CCCCCCCCC(=O)Nc2cc(/C(C)=N/N=C(N)N)cc(/C(C)=N/N=C(N)N)c2)cc(/C(C)=N/N=C(N)N)c1`: “inactive”.
